Test results published in PubChem BioAssay (NCATS).
Results filed as inconclusive are left out. Calls of active or inactive are those of the source. Unless noted, calls come from the whole dose curve; as a rule, active = well fitted curve in the direction sought with a large enough effect; inconclusive = small, poorly fitted or top-dose-only effect, or another doubt; inactive = no such curve, though single readings can be large; an effect the other way counts as inactive or inconclusive.

Experiments:
[1] = Cell Viability - Jurkat (AID 426;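 active = dose-dependent loss of cell ATP signal giving a full or clear fitted curve, ranked by lower potency value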; note: potency is the fitted concentration of half-maximal effect); conditions: qHTS
Method in brief: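 Jurkat (Clone E6-1) cells, 5000/well in complete medium, exposed to compounds for 40 hr at 37C; intracellular ATP measured by CellTiter-Glo luminescence after 20 min at room temperature. AC50 from Hill fits.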

[2] = Cell Viability - Hek293 (AID 427;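 active = compounds whose dose-response curve shows a full or clear partial loss of cell viability, called from curve shape rather than a numeric limit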;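 note: potency is the fitted concentration of half-maximal effect; cells exposed to compound for 40 hours at 37 °C before reading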); conditions: qHTS
Method in brief: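 Luminescent ATP content (CellTiter-Glo, 20 min at room temperature) was measured after a 40 hr, 37 °C compound exposure of HEK293 cells. AC50 values came from Hill-equation fits of qHTS concentration-response data normalized to DMSO and 100 uM tamoxifen.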

[3] = Cell Viability - HepG2 (AID 433; calls by dose curve;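 note: potency is the fitted concentration of half-maximal effect; potency for ATP loss meaning cytotoxicity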); conditions: qHTS
Method in brief: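 Cytotoxicity is scored as loss of intracellular ATP in HepG2 cells exposed to compounds for 40 h. Concentration-response curves, normalized to DMSO and 100 uM tamoxifen, give AC50 values.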

[4] = Cell Viability - MRC5 (AID 434; calls by dose curve;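 note: potency is the fitted concentration of half-maximal effect; potency reflects cytotoxicity seen as loss of intracellular ATP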); conditions: MRC5 lung fibroblast viability, qHTS
Method in brief: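 MRC5 normal human lung fibroblasts (1500/well) were treated with compounds for 40 hr at 37 °C in complete medium, and viable cells were measured as intracellular ATP by CellTiter-Glo luminescence. AC50 came from Hill fits, normalized to DMSO and 100 uM tamoxifen.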

[5] = Cell Viability - SK-N-SH (AID 435; calls by dose curve;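 note: potency is the fitted concentration of half-maximal effect; compound exposure lasted 40 h at 37 °C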); conditions: SK-N-SH neuroblastoma cell viability qHTS
Method in brief: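 Cells seeded at 1500 per well and incubated 5 hr at 37 °C. Compound added, then 40 hr at 37 °C. CellTiter-Glo added, 20 min at room temperature, luminescence read.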

[6] = molecular target: Mitogen-activated protein kinase 10 (Mus musculus) (UniProt Q61831); assay: JNK3 AlphaScreen Assay (AID 530; active = well fitted curve in either direction with a large enough effect, not every such curve was filed as active;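 note: kinase came from lysate of stimulated human HepG2 cells; signal reports phosphorylation of biotinylated GST-cJun 1-79 at Ser73 with 10 µM ATP; % is set by controls: 0 for no effect and ±100 for the full control effect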); conditions: JNK3 lysate, c-Jun phosphorylation; series mostly up to 57.1 µM
Method in brief: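 Inhibitors reduce antibody binding to phosphorylated biotin-cJun, lowering AlphaScreen luminescence. Lysates from HepG2 cells pre-activated by IL-1beta plus TNF-alpha supplied JNK3; compounds were titrated.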

[7] = Cell Viability - N2a (AID 540); conditions: N2a mouse neuroblastoma cell viability; at 92.2 µM (top of the series);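 note: plate controls were DMSO alone for no effect and tamoxifen control for full effect; nearly all actives have a fitted effect of over 45% in size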
Method in brief: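 Mouse neuroblastoma N2a cells, 1500/well, exposed to compounds 40 h at 37 °C in complete medium. Viability measured as cellular ATP by CellTiter-Glo luminescence; AC50 from Hill fits of concentration-response.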

[8] = Cell Viability - NIH 3T3 (AID 541); conditions: NIH 3T3 cell viability, qHTS; activity change, negative = cytotoxicity: at 92.2 µM (top of the series);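 note: plate controls were DMSO alone for no effect and tamoxifen positive control for full effect; nearly all actives have a fitted effect of over 25% in size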
Method in brief: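 Mouse NIH 3T3 fibroblasts, 1000 cells/well, rested 5 hr at 37 °C, then exposed to compound for 40 hr at 37 °C in complete medium. Viability read as intracellular ATP by CellTiter-Glo luminescence; AC50 from Hill-equation fits of concentration-response data.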

[9] = Cell Viability - HUV-EC-C (AID 542); conditions: HUV-EC-C endothelial cell viability, qHTS; series mostly up to 92.2 µM; note: % is set by controls: 0 for no effect and ±100 for the full control effect; nearly all actives have a fitted effect of over 35% in size
Method in brief: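 HUV-EC-C human vascular endothelial cells, 1000/well, exposed to compound for 40 hr at 37 °C in complete medium. Intracellular ATP was read by CellTiter-Glo luminescence. AC50 came from Hill-equation fits of concentration-response data.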

[10] = Cell Viability - H-4-II-E (AID 543); conditions: H-4-II-E rat hepatoma viability; series mostly up to 92.2 µM; note: % is set by controls: 0 for no effect and ±100 for the full control effect; nearly all actives have a fitted effect of over 35% in size
Method in brief: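 Rat hepatoma H-4-II-E cells, 1500 per well, treated 40 h at 37 °C in complete medium. Cellular ATP read by CellTiter-Glo luminescence; AC50 from Hill fits of concentration-response.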

[11] = Cell Viability - SH-SY5Y (AID 544); conditions: SH-SY5Y neuroblastoma cell viability; viability change, negative = cytotoxic: at 92.2 µM (top of the series); note: nearly all actives have a fitted effect of over 55% in size
Method in brief: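 SH-SY5Y human neuroblastoma cells (1500/well) incubated 5 h, then compound-treated 40 h at 37 °C in complete medium. Viability read as intracellular ATP by CellTiter-Glo luminescence after 20 min; AC50 from Hill-equation fits of qHTS concentration-response.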

[12] = Cell Viability - Renal Proximal Tubule (AID 545); conditions: renal proximal tubule cells viability; at 91.7 µM (top of the series), primary cells of rat origin unless noted; note: nearly all actives have a fitted effect of over 40% in size
Method in brief: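 Cytotoxicity is scored as a concentration-dependent drop in cellular ATP in primary rat renal proximal tubule cells exposed for 40 hr. AC50 derives from Hill modelling.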

[13] = Cell Viability - Mesenchymal (AID 546); conditions: mesenchymal cells viability, qHTS; series mostly up to 91.7 µM;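 note: cells exposed to compound for 40 hours before reading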
Method in brief: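 Normal human renal glomerulus-derived kidney mesenchymal cells, 1000 per well in complete medium, were treated with compounds for 40 hr at 37 °C. Viability was read as intracellular ATP by CellTiter-Glo luminescence; AC50 values came from Hill-equation fits of qHTS concentration-response data.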

[14] = Cellular Toxicity (caspase-3) HepG2 (AID 654); conditions: HepG2 caspase-3 activation, luminescence, 0% = DMSO only, 100% = tamoxifen; series mostly up to 92.2 µM;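 note: cells exposed to compound for 16 hours before reading; 0% = DMSO alone and 100% = caspase signal from 100 µM tamoxifen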
Method in brief: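 HepG2 cells (1500/well) were treated 16 h at 37 °C in complete medium, then caspase 3/7 activity was read by Caspase-Glo luminescence. Data were normalized to DMSO and 100 uM tamoxifen; AC50 came from Hill-equation fits of qHTS concentration-response.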

[15] = Cellular Toxicity (caspase-3) Jurkat (AID 655); conditions: Jurkat caspase-3 activation, luminescence, DMSO = 0%, tamoxifen = 100%; at 92.2 µM (top of the series);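 note: cells exposed to compound for 16 h at 37 °C before reading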
Method in brief: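 Caspase 3/7 activation is scored as increased luminescence in Jurkat cells cultured with compound for 16 hours in complete medium. AC50 values come from Hill fits of qHTS concentration-response data normalized to DMSO and 100 uM tamoxifen controls.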

[16] = Cellular Toxicity (caspase-3) HUV-EC-C (AID 656); conditions: HUV-EC-C cells, caspase-3 activation (apoptosis), vehicle = 0, 100 µM tamoxifen = 100%; series mostly up to 92.2 µM
Method in brief: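 Read-out: luminescence proportional to caspase 3/7 activity, measured 20 min after adding Caspase-Glo 3/7 reagent. Cells (HUV-EC-C) had received compound for 16 hr at 37°C. Increases relative to DMSO and 100 uM tamoxifen gave concentration-response AC50 values.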

[17] = Cellular Toxicity (caspase-3) SHSY5Y (AID 657); conditions: SH-SY5Y caspase-3 activation, DMSO zero, 10 µM staurosporine = 100%; series mostly up to 91.7 µM
Method in brief: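 Cells plated and incubated 5 h at 37 °C, dosed over a concentration range, incubated 16 h, then given Caspase-Glo 3/7 reagent for 1 h at room temperature before luminescence reading. Staurosporine (10 uM) defined full stimulation.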

[18] = Cellular Toxicity (caspase-3) BJ (AID 658); conditions: BJ fibroblasts, luminescence, normalized: DMSO 0%, staurosporine 100%; series mostly up to 91.7 µM
Method in brief: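 Luminescent aminoluciferin-substrate cleavage reports caspase 3/7 activity in normal human BJ fibroblasts after 16 hr compound exposure at 37 °C. Normalized to DMSO (basal) and 10 uM staurosporine (100%); AC50 from Hill fit of concentration-response.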

[19] = Cellular Toxicity (caspase-3) MRC-5 (AID 659); conditions: MRC-5 cells, luminescence, normalized: DMSO 0%, 10 µM staurosporine 100%; series mostly up to 91.7 µM
Method in brief: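 Luminescence from caspase-cleaved aminoluciferin substrate (Caspase-Glo 3/7, 1 hr RT) reports caspase 3/7 activity in MRC-5 lung fibroblasts after 16 hr compound exposure. Normalized to DMSO basal and 10 uM staurosporine as 100%; AC50 from Hill fits.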

[20] = Cellular Toxicity (caspase-3) Mesangial (AID 660); conditions: mesangial cells, normalized: DMSO 0%, 100 µM tamoxifen 100%; series mostly up to 91.7 µM;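 note: cells exposed to compound for 16 h before the caspase read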
Method in brief: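 Human renal glomerular mesangial cells, 1000/well, 5 h at 37 C before 16 h compound treatment. Caspase-Glo 3/7 luminescence after 20 min; normalized to DMSO and 100 uM tamoxifen, AC50 from Hill fit.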

[21] = Cellular Toxicity (caspase-3) SK-N-SH (AID 661); conditions: SK-N-SH caspase-3 activation, qHTS, DMSO as zero, staurosporine as full; series mostly up to 91.7 µM
Method in brief: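 Human SK-N-SH neuroblastoma cells, 1500/well, were exposed to compounds for 16 hours at 37 °C. Caspase-Glo 3/7 luminescence was normalized to DMSO (basal) and 10 uM staurosporine (100%), and AC50 came from a Hill fit.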

[22] = Cellular Toxicity (caspase-3) H-4-II-E (AID 663); conditions: H-4-II-E rat hepatoma, scaled: DMSO 0%, 100 µM tamoxifen 100%; series mostly up to 92.2 µM;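 note: cells exposed to compound for 16 hr before readout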
Method in brief: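 Luminescence from caspase-cleaved aminoluciferin substrate, read 20 min after reagent addition, reports caspase 3/7 activation in rat H-4-II-E cells after 16 hr compound exposure. Normalized to DMSO (basal) and 100 uM tamoxifen (100%); AC50 from Hill fits.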

BrCCBr
inactive: Potency [1] > 92 µM | Potency [2] > 92 µM | Potency [3] > 92 µM | Potency [4] > 92 µM | Potency [5] > 92 µM | outcome [6] | activity change, negative = cytotoxicity [7] -0.148% | activity change, negative = cytotoxicity [8] -25.3% | Potency [9] | Potency [10] | Potency [11] | activity change, negative = cytotoxicity [12] -6.16% | outcome [13] | outcome [14] | caspase-3 activation [15] -0.244% | outcome [16] | outcome [17] | outcome [18] | outcome [19] | outcome [20] | outcome [21] | outcome [22]
